From PubChem BioAssay AID1259412 (Laboratorio de Genomica e Expressao (LGE), UNICAMP, 2018)
Active and inactive are the calls of the source. No rule for the calls is given here.

Legend:
[1] = AOX inhibitors, oxygen consumption, profiling panel (AID 1259412); conditions: AOX-dependent respiration, at 500 µM; for growth (% of control): O2 uptake, measured here: growth; for O2 uptake (% of control): measured here: O2 uptake, control condition (no AOX);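 as to growth (% of control): growth monitored over 72 h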
[2] = test system: alternative oxidase (AOX); test: as above; conditions: AOX-dependent respiration, at 500 µM, stronger effect = lower value
[3] = AOX-dependent treatment condition, stronger effect = lower value

Structure (SMILES)	growth (% of control) [1, 3]	growth (% of control) ([1]; control condition)	O2 uptake (% of control) ([1]; stronger effect = lower value)	O2 uptake (% of control) [2]
O=C(Nc1cccc(OCc2ccccc2)c1)c1ccccc1	99.7%	117%	90.5%	38.2% (active)
O=C(Nc1cccc(Br)c1)c1cccc(F)c1	22.3%	90.4%	77.9%	35.1% (active)
COc1cc(NC(=O)c2cccc(Cl)c2)cc(OC)c1OC	82.2%	78%	97.8%	81.5% (active)
NC(=O)c1ccccc1NC(=O)c1cccc(I)c1	91.2%	98.8%	87.5%	35.5% (active)
O=C(NCc1ccc2c(c1)OCO2)c1cccc(Cl)c1	55.3%	72%	101%	14.2% (active)
Cc1cccc(C(=O)Nc2cccc(I)c2)c1	61.9%	110%	93.2%	13.3% (active)
Nc1cccc(S(=O)(=O)c2cccc(NC(=O)c3cccc(Cl)c3)c2)c1	94.1%	83.7%	110%	98.3% (inactive)
O=C(Nc1cccc(Cl)c1)c1cccc(I)c1	73%	88.6%	80.5%	15.4% (active)
O=C(Nc1ccc(N2CCOCC2)cc1)c1ccccc1	85.7%	87.8%	93.3%	93.8% (inactive)
O=C(Nc1ccc(-n2ccnc2)cc1)c1cccc(Br)c1	44.9%	75.3%	84.4%	72.6% (active)
N#Cc1cccc(C(=O)Nc2cccc(F)c2)c1	55.1%	107%	103%	53.5% (active)
O=C(Nc1cccc(OCc2ccccc2)c1)c1cccc(Br)c1	90.8%	93.9%	107%	88.7% (active)
Cc1cccc(C(=O)Nc2cccc(C(F)(F)F)c2)c1	54.5%	88.4%	101%	15.2% (active)
O=C(Nc1cccc(F)c1)c1cccc(F)c1	23%	78.7%	103%	52.3% (active)
O=C(Nc1cccc([N+](=O)[O-])c1)c1cccc(Br)c1	74.5%	80.8%	95.1%	23.6% (active)
O=C(Nc1ccc(N2CCOCC2)cc1)c1cccc(I)c1	95.3%	99.3%	94.4%	74.5% (inactive)
Cc1cccc(C(=O)Nc2cccc([N+](=O)[O-])c2)c1	36.7%	80.2%	98.8%	34.3% (active)
O=C(Nc1ccc(N2CCOCC2)cc1)c1ccccc1I	86.7%	96.2%	86.1%	59.6% (active)
O=C(Nc1cccc([N+](=O)[O-])c1)c1cccc(I)c1	68.4%	95.6%	93.5%	21% (active)
O=C(Nc1cccc(NC(=O)c2cccc(Br)c2)c1)c1cccc(Br)c1	77.6%	95.3%	105%	66.5% (active)
Nc1cccc(S(=O)(=O)c2cccc(NC(=O)c3cccc(F)c3)c2)c1	84%	106%	104%	101% (inactive)

Structure (SMILES)	growth (% of control) [1, 3]	growth (% of control) ([1]; control condition)	O2 uptake (% of control) ([1]; stronger effect = lower value)	O2 uptake (% of control) [2]
O=C(Nc1ccccc1)c1ccccc1	69.8%	94.3%	99.9%	67.2% (active)
O=C(Nc1cccc(I)c1)c1ccccc1	95%	91%	78.6%	17.3% (active)
COc1cccc(C(=O)Nc2cc(OC)c(OC)c(OC)c2)c1	104%	89%	101%	77.6% (inactive)
Cc1cccc(C(=O)Nc2cccc(OCc3ccccc3)c2)c1	93.7%	109%	108%	67.8% (active)
O=C(Nc1cccc(I)c1)c1cccc(Br)c1	88.2%	103%	92%	14.3% (active)
COc1cccc(C(=O)Nc2cccc(S(=O)(=O)c3cccc(N)c3)c2)c1	132%	112%	105%	98.1% (inactive)
O=C(Nc1ccc(N2CCOCC2)cc1)c1cccc(Cl)c1	89.6%	92.8%	90.9%	81.3% (active)
Cc1cccc(C(=O)Nc2cccc(Cl)c2)c1	14.9%	65.6%	87.4%	20.9% (active)
O=C(Nc1cccc(Cl)c1)c1cccc(F)c1	17.8%	60.1%	78.3%	24.6% (active)
N#Cc1cccc(C(=O)NCc2ccc3c(c2)OCO3)c1	79.6%	79.7%	103%	66.1% (active)
COc1cccc(C(=O)Nc2cccc(NC(=O)c3cccc(OC)c3)c2)c1	95.4%	96.8%	102%	79.2% (inactive)
O=C(Nc1ccccc1)c1cccc(F)c1	73.9%	101%	103%	61.8% (active)
N#Cc1cccc(C(=O)Nc2cccc(C(F)(F)F)c2)c1	49.7%	90.1%	89.3%	28.9% (active)
O=C(Nc1cccc(Br)c1)c1cccc(Cl)c1	65.4%	91.3%	95.9%	12% (active)
COc1cccc(C(=O)Nc2cccc([N+](=O)[O-])c2)c1	63.7%	109%	91.5%	31.9% (active)
O=C(Nc1cccc(Br)c1)c1ccccc1I	57.8%	98.8%	81%	10.4% (active)
O=C(Nc1cccc(Cl)c1)c1cccc(Cl)c1	48.1%	80.2%	89.8%	9.19% (active)
CCN(CC)CCNC(=O)c1ccccc1	92.5%	87.9%	95.7%	78.4% (active)
O=C(Nc1cccc([N+](=O)[O-])c1)c1ccccc1	61.1%	103%	95.6%	36% (active)
O=C(NCc1ccc2c(c1)OCO2)c1cccc(F)c1	39.8%	48.8%	89.6%	36.9% (active)
COc1cccc(C(=O)Nc2ccccc2C(N)=O)c1	80.1%	82.1%	93.7%	76.2% (inactive)
